Bioassay records from PubChem.
AmpC inh no detg – qHTS Inhibitors of AmpC Beta-Lactamase (assay without detergent); AmpC nitrocefin hydrolysis, absorbance 480 nm, 0.0001% Triton; Potency, µM (top dose mostly 57.1 µM), hits mostly inhibitors; 330,000 tested, 0.52% active; further: nearly all actives have a fitted effect of over 20% in size
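AmpC (5.3 nM in the dispensed reagent) in 20 mM phosphate pH 7.0 with 0.01% (detergent screen) or 0.0001% Triton X-100 was preincubated with compounds for 15 min at room temperature. Nitrocefin was then added from an 800 uM solution, and hydrolysis was followed at 480 nm.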
AMA1 RON2 block – qHTS for Inhibitors of AMA1-RON; Towards Development of Antimalarial Drug Lead: Primary Screen | Plasmodium falciparum AMA1 (3D7) - RON2 peptide interaction | AlphaScreen AMA1-biotinylated RON2 peptide binding | Potency, µM (titrated, usually from 58.2 µM), most hits filed as inhibitors | 360,000 tested, 0.2% active; further: nearly all actives have a fitted effect of over 45% in size
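AMA1 (3D7) with his tag at 25 nM final met compounds first, then biotinylated RON2 peptide at 25 nM; detection used donor plus acceptor beads, 10 µg/mL apiece, read by AlphaScreen after 30 min at room temperature.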
FBPA Giardia inh – qHTS Assay for Inhibitors of Fructose-1,6-bisphosphate Aldolase from Giardia Lamblia; A8B2U2; purified Giardia FBPA; Potency, µM (highest dose often 59.6 µM), hits mostly inhibitors; 290,000 tested, 0.71% active; further: nearly all actives have a fitted effect of over 55% in size
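Giardia FBPA (40 nM reagent) was preincubated 10 min at RT with compound (up to 57.5 uM final), then substrate plus GAPDH/TPI/NAD/arsenate coupling system with diaphorase/resazurin was added; resorufin fluorescence (525/598 nm) was read after 20 min.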
LmPK inh – qHTS Assay for Inhibitors of Leishmania Mexicana Pyruvate Kinase (LmPK); Q27686; purified LmPK, Kinase-Glo ATP luminescence, 1 h; Potency, µM (titrated, usually from 57.5 µM), actives largely listed as inhibitors; 290,000 tested, 0.37% active; AID 1721, 2009
Target sequence (Q27686 whole entry, looked up): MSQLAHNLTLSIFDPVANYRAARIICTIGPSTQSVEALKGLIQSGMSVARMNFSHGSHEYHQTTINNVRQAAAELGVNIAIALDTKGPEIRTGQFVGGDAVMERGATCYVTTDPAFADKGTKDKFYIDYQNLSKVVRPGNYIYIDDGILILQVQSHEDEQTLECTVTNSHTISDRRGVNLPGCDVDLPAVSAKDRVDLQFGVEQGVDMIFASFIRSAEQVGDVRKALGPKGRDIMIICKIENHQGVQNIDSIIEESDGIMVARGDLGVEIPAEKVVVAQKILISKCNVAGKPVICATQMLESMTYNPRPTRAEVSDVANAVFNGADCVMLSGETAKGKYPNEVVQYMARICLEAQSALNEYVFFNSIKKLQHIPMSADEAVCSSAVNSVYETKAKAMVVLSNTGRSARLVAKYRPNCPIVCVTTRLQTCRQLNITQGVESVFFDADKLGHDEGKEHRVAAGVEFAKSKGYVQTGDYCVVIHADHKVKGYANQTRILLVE
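Pyruvate kinase activity monitored as ATP production (luciferase luminescence). Conditions: 0.1 nM enzyme, 0.5 mM PEP, 0.1 mM ADP, 1 h, RT; normalized against uninhibited and no-enzyme wells.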
AmpC detergent – qHTS Inhibitors of AmpC Beta-Lactamase (assay with detergent); P00811; AmpC hydrolysis of nitrocefin, absorbance 480 nm, 0.01% Triton; Potency, µM (highest dose often 114 µM), hits mostly inhibitors; 370,000 tested, 0.041% active; AID 485294, 2010; further: nearly all actives have a fitted effect of over 25% in size
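20 mM phosphate pH 7.0 + 0.01% (detergent screen) or 0.0001% Triton X-100; 5.3 nM AmpC reagent; cpd preinc 15 min RT; nitrocefin (800 uM stock) to start; A480 q20 s × 4 min; Activity was normalised to no-enzyme and no-compound control wells.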
Numbers stand for hits; [ ] = dose if it differs, or a comment. Shown are actives, neighbours in structure and some others; about 1.3% of the full set was active somewhere. The call rests on the fitted dose curve; in most records, active means well fitted curve in the direction sought with a large enough effect; inconclusive means small, poorly fitted or top-dose-only effect, or another doubt; inactive means no such curve, though single readings can be large; an effect the other way counts as inactive or inconclusive.

What do the screens show for `COc1ccc(CNC(=O)C2(C)Cc3c(-c4cccc(NC(C)=O)c4)ccnc3O2)cc1OC` (configuration not stated)?
AMA1 RON2 block: inactive

What do the screens show for `Cc1ccc(N2CSC3=C(C#N)C(c4cccs4)CC(=O)N3C2)cc1` (configuration not stated)?
AmpC inh no detg: inactive; AMA1 RON2 block: inactive; FBPA Giardia inh: inconclusive; LmPK inh: inactive; AmpC detergent: inconclusive

Results for CCN1CCSc2ccc(C(=O)NC(C)c3ccccc3)cc21 (configuration not stated) ?
AmpC detergent: inactive

Results for Cc1ccc(/C(N)=N/OC(=O)c2cccs2)cc1 ?
AmpC inh no detg: inactive; AMA1 RON2 block: inactive; FBPA Giardia inh: inactive; LmPK inh: inconclusive; AmpC detergent: inactive

What do the screens show for `S=c1[nH]nc(-c2ccco2)n1Cc1ccccc1`?
AmpC inh no detg: inactive; AMA1 RON2 block: inactive; FBPA Giardia inh: inactive; LmPK inh: 14µM; AmpC detergent: inactive

How did CN(c1ccccc1C(=O)NCC1CCCO1)S(C)(=O)=O (configuration not stated) do in these assays?
AmpC inh no detg: 0.159µM; AMA1 RON2 block: inactive; FBPA Giardia inh: inactive; LmPK inh: inactive; AmpC detergent: inactive

What do the screens show for `CCOC(=O)N1CCN(c2ncnc3nc[nH]c23)CC1`?
AmpC inh no detg: 45µM; AMA1 RON2 block: inactive; FBPA Giardia inh: inactive; LmPK inh: inactive; AmpC detergent: inconclusive

What do the screens show for `COc1ccc(Br)c(OC)c1C(=O)NC(=O)Nc1nc(C)cc(C)n1`?
AmpC inh no detg: inactive; AMA1 RON2 block: inactive; FBPA Giardia inh: 20µM; LmPK inh: inactive; AmpC detergent: inactive

How did COc1ccc(C(=O)Nc2ccc(S(=O)(=O)N3CCc4ccccc43)cc2)cc1 do in these assays?
AMA1 RON2 block: inactive

Results for COc1ccc(OC)c(NC(=O)c2c(NCc3ccc(N(C)C)cc3)sc3c2CCCC3)c1 ?
AmpC detergent: inactive

What do the screens show for `CCc1ccc(N(C(=O)C(F)(F)F)C(C(=O)NC2CCCCC2)c2ccncc2)cc1` (configuration not stated)?
AmpC inh no detg: 0.562µM; AMA1 RON2 block: inactive; FBPA Giardia inh: inactive; LmPK inh: inactive; AmpC detergent: inactive

How did C=CCN1C(=O)N/C(=C/c2ccc(C)o2)C1=O do in these assays?
AmpC inh no detg: inactive; AMA1 RON2 block: inactive; FBPA Giardia inh: 15.8µM; LmPK inh: inactive; AmpC detergent: inactive

How did CC(C)(C)c1cc(=O)n(-c2ccccc2)[nH]1 do in these assays?
AmpC inh no detg: inactive; AMA1 RON2 block: inactive; FBPA Giardia inh: 0.63µM; LmPK inh: inactive; AmpC detergent: inactive

What do the screens show for `CN(C)c1ccc(/C=N/NC(=O)c2ccnn2C)cc1`?
AmpC inh no detg: inactive; AMA1 RON2 block: inactive; FBPA Giardia inh: inactive; LmPK inh: 8.91µM; AmpC detergent: inactive

What do the screens show for `Cc1ccc(/C=C/C(=O)N2CCc3ccccc32)o1`?
AmpC inh no detg: inactive; AMA1 RON2 block: inactive; FBPA Giardia inh: inactive; LmPK inh: inconclusive; AmpC detergent: inactive

Results for CCc1ccc(NC(=O)N(CCN2CCOCC2)Cc2ccc3c(c2)CCCN3CC)cc1 ?
AmpC inh no detg: inactive; AMA1 RON2 block: inconclusive; FBPA Giardia inh: inconclusive; LmPK inh: inactive; AmpC detergent: inactive

What do the screens show for `COCC(=O)n1nc(-c2ccccc2)nc1NCc1ccc(N(C)C)cc1`?
AmpC inh no detg: inactive; AMA1 RON2 block: 22.4µM; FBPA Giardia inh: inactive; LmPK inh: inactive; AmpC detergent: inactive

How did CCc1ccc(S(=O)(=O)NCCc2csc(-c3cccnc3)n2)s1 do in these assays?
AmpC inh no detg: 35µM; AMA1 RON2 block: inactive; FBPA Giardia inh: inactive; LmPK inh: inactive; AmpC detergent: inactive

Results for CC1(C(=O)NS(=O)(=O)c2cccc(C#N)c2)CCN1C(=O)c1ccc(C2CCCCC2)cc1 (configuration not stated) ?
AMA1 RON2 block: inactive

What do the screens show for `CCc1nn(CCCC(=O)NC2CCCCC2C)c(=O)c2cc3occc3n12` (configuration not stated)?
AMA1 RON2 block: inactive

What do the screens show for `COC(=O)c1cc2oc3ccccc3c2n1CC(=O)Nc1cccc(SC)c1`?
AmpC detergent: inactive

How did COc1cc(OC)c(NC(=O)Nc2cc(C)on2)cc1Cl do in these assays?
FBPA Giardia inh: inactive

How did CN(Cc1ccccc1)C(=O)C1(C)CCN1C(=O)Cc1ccc(Cl)cc1Cl (configuration not stated) do in these assays?
AMA1 RON2 block: inactive

What do the screens show for `CCn1c(-c2ccccc2)c[nH]c1=S`?
AmpC inh no detg: inactive; AMA1 RON2 block: inactive; FBPA Giardia inh: inactive; LmPK inh: 14.1µM; AmpC detergent: inactive

How did CC(=O)Oc1ccc(N2C(=O)C3C4C=CC(CO)(O4)C3C2=O)cc1 (configuration not stated) do in these assays?
AmpC inh no detg: inactive; AMA1 RON2 block: inactive; FBPA Giardia inh: inactive; LmPK inh: inactive; AmpC detergent: inconclusive

Results for O=C1N/C(=C\c2ccc(O)cc2)C(=O)c2ccccc21 ?
AmpC inh no detg: inactive; AMA1 RON2 block: inactive; FBPA Giardia inh: inconclusive; LmPK inh: 10µM; AmpC detergent: inactive

How did O=C(Nc1nc(-c2cccs2)cs1)c1ccc(Cl)cc1 do in these assays?
AmpC inh no detg: 28.2µM; AMA1 RON2 block: inactive; FBPA Giardia inh: inactive; LmPK inh: inactive; AmpC detergent: inactive

What do the screens show for `O=C(Nc1ccccc1)c1cc2ccccc2o1`?
AmpC inh no detg: inactive; AMA1 RON2 block: inactive; FBPA Giardia inh: inactive; LmPK inh: 14.1µM; AmpC detergent: inconclusive

Results for CC(=O)c1ccc(NC(=O)c2noc3c2CCC3)cc1 ?
AmpC inh no detg: inconclusive; AMA1 RON2 block: inactive; FBPA Giardia inh: inactive; LmPK inh: inactive; AmpC detergent: inconclusive

What do the screens show for `Cc1cc(OC(C)C(=O)Nc2c(C(=O)c3ccc(F)cc3)oc3ccccc23)ccc1Cl` (configuration not stated)?
AmpC detergent: inactive

Results for COc1ccc(CN2CCNC(=O)C2CC(=O)NCCc2nc(C)c3c(n2)CCC3)cc1C (configuration not stated) ?
AmpC inh no detg: inactive; AMA1 RON2 block: inactive; FBPA Giardia inh: inactive; LmPK inh: inactive; AmpC detergent: inactive

Results for O=C(O)c1cccc(Br)c1 ?
AMA1 RON2 block: inactive
